About 83,000 compounds went through this panel and 20% of them were active in at least one assay; those are over-represented in the sample as a whole.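 Growth was measured after 48 h exposure to one concentration of compound in 96-well plates. Values under 10 count as active.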 Values without a mark were called inactive. The source made the active and inactive calls.

Among the test systems are DU-145 prostate; K-562 leukemia; MALME-3M melanoma; MDA-MB-231 breast; RXF 393 renal; SF-268 CNS; SF-295 CNS; SF-539 CNS; UACC-257 melanoma; M14 melanoma; HCT-15 colon; HT29 colon; SNB-75 CNS; SNB-19 CNS; U251 CNS; PC-3 prostate; SK-MEL-5 melanoma; UACC-62 melanoma; LOX IMVI melanoma; SK-MEL-28 melanoma.
Common to all, as to test: NCI-60 one-dose screen, 48 h (100 = growth as untreated, 0 = no growth, -100 = all killed)
What all share (details): 10 µM unless noted

As to `Cc1ccc2c(c1)=C/C(=C\c1cc(-c3ccccc3)oc1O)C(=O)N=2`, the growth in the assay on DU-145 prostate was 104%; with K-562 leukemia, 91.7%; in the assay with MALME-3M melanoma, 110%; in the assay with MDA-MB-231 breast it was 116%; with RXF 393 renal, 106%; in the assay on SF-268 CNS, 91.6%. The growth with SF-295 CNS is 93.1%; in the assay on SF-539 CNS, 101%; in the assay with UACC-257 melanoma it was 109%; in the assay with M14 melanoma, 90.6%; with HCT-15 colon, 97.6%; in the assay on HT29 colon, 108%. Further, the growth is 93.5% in the assay with SNB-75 CNS; 107% in the assay on SNB-19 CNS; 109% in the assay on U251 CNS; 96.3% in the assay with PC-3 prostate; 105% in the assay on SK-MEL-5 melanoma; 101% with UACC-62 melanoma. The growth in the assay with LOX IMVI melanoma was 94.4%; in the assay with SK-MEL-28 melanoma, 104%.

Consider `COC(=O)c1nc(-c2ccc(C)cc2)oc1S(=O)(=O)c1cccc(OC)c1`, for which the growth in the assay on DU-145 prostate is 104%; in the assay with K-562 leukemia, 11.6%; in the assay with MALME-3M melanoma, -12.3% (active); in the assay on MDA-MB-231 breast, 94.1%; in the assay with RXF 393 renal, 77%; in the assay with SF-268 CNS, 92.8%. In addition, the growth is 104% in the assay with SF-295 CNS; 101% in the assay on SF-539 CNS; 97.5% with UACC-257 melanoma; 90.4% in the assay on M14 melanoma; 62% in the assay on HCT-15 colon; 97.1% in the assay with HT29 colon. In addition, the growth in the assay with SNB-75 CNS was 83.3%; in the assay with SNB-19 CNS, 101%; with U251 CNS, 96.5%; in the assay with PC-3 prostate, 103%; in the assay with SK-MEL-5 melanoma, 97.8%; in the assay with UACC-62 melanoma, 92.5%. In addition, the growth was 57.1% with LOX IMVI melanoma and 99.2% in the assay on SK-MEL-28 melanoma.

With `COCCNC(=O)Nc1ccc2nc(-c3cccs3)c(-c3cccs3)nc2c1`, the growth in the assay with DU-145 prostate is 96.2%; in the assay on K-562 leukemia, 83.3%; in the assay with MALME-3M melanoma, 94.8%; in the assay on MDA-MB-231 breast it was 92.3%; in the assay with RXF 393 renal, 82.5%; in the assay on SF-268 CNS, 102%. For the same compound, the growth was 78.6% in the assay with SF-295 CNS; 85.6% in the assay on SF-539 CNS; 103% with UACC-257 melanoma; 103% in the assay on M14 melanoma; 90.9% with HCT-15 colon; 87.8% with HT29 colon. In addition, the growth was 81.6% in the assay with SNB-75 CNS; 95.5% in the assay with SNB-19 CNS; 96.7% in the assay on U251 CNS; 79.2% with PC-3 prostate; 89.5% in the assay on SK-MEL-5 melanoma; 85.1% in the assay with UACC-62 melanoma. For the same compound, the growth in the assay on LOX IMVI melanoma is 82.8%; in the assay with SK-MEL-28 melanoma, 96.7%.

For the compound `CCCOC(=O)Nc1nc2ccc(SCC(C)C)cc2s1`, the growth was 57.8% in the assay with DU-145 prostate; 20.8% in the assay on K-562 leukemia; 38.7% in the assay with MALME-3M melanoma; 62.7% in the assay with MDA-MB-231 breast; 28.2% in the assay with RXF 393 renal; 52.7% in the assay with SF-268 CNS. Further, the growth with SF-295 CNS was 32.4%; in the assay with SF-539 CNS, 26.9%; with UACC-257 melanoma, 58.7%; with M14 melanoma, 34%; in the assay on HCT-15 colon, 26.6%; with HT29 colon, 15.9%. Further, the growth was 28.6% in the assay with SNB-75 CNS; 53.9% in the assay on SNB-19 CNS; 49.2% in the assay on U251 CNS; 45.9% in the assay with PC-3 prostate; 27.6% in the assay on SK-MEL-5 melanoma; 18.9% in the assay on UACC-62 melanoma. Further, the growth in the assay with LOX IMVI melanoma is 40.8%; in the assay on SK-MEL-28 melanoma, 64.9%.

Turning to `Cc1ccc(/C=C2\COc3ccc(O)cc3C2=O)cc1`, the growth with DU-145 prostate is 103%; with K-562 leukemia, 17.9%; with MALME-3M melanoma, 90.3%; with MDA-MB-231 breast, 90.7%; in the assay on RXF 393 renal, 96.3%; in the assay with SF-268 CNS, 86.3%. The growth is 105% with SF-295 CNS; 98.7% with SF-539 CNS; 103% in the assay with UACC-257 melanoma; 93.1% in the assay on M14 melanoma; 70.8% in the assay on HCT-15 colon; 57.7% with HT29 colon. For the same compound, the growth in the assay on SNB-75 CNS is 84.6%; with SNB-19 CNS it was 87.5%; with U251 CNS, 69.9%; with PC-3 prostate, 86%; in the assay on SK-MEL-5 melanoma, 97.7%; in the assay with UACC-62 melanoma it was 86.1%. Besides, the figures for the growth in the assay on LOX IMVI melanoma and in the assay on SK-MEL-28 melanoma were 57% and 103%, respectively.

On to `Cc1cc(C)c2c(c1)N(C)c1ncnc(-n3cnc4cc(C)ccc43)c1CC2C` (stereo not given), for which the growth is 14.2% in the assay on DU-145 prostate; 7.57% (active) in the assay on K-562 leukemia; 45.2% in the assay with MALME-3M melanoma; 36.8% in the assay on MDA-MB-231 breast; -24.8% (active) in the assay on RXF 393 renal; 40.4% in the assay on SF-268 CNS. Moreover, the growth in the assay on SF-295 CNS is 1.91% (active); in the assay with SF-539 CNS, 6.25% (active); in the assay with UACC-257 melanoma, 45.3%; in the assay with M14 melanoma, 5.2% (active); in the assay with HCT-15 colon, 23.4%; in the assay with HT29 colon, 0.933% (active). For the same compound, the growth is 29.1% in the assay with SNB-75 CNS; 35.7% with SNB-19 CNS; 14.6% with U251 CNS; 20.9% in the assay with PC-3 prostate; 8.49% (active) in the assay on SK-MEL-5 melanoma; 30.7% in the assay on UACC-62 melanoma. The figures for the growth in the assay with LOX IMVI melanoma and in the assay on SK-MEL-28 melanoma were 46.5% and 62.9%, respectively.

Take `O=C1/C(=C/c2ccccc2Br)COc2ccc(O)cc21`: the growth in the assay with DU-145 prostate is 69%; with K-562 leukemia it was 11.9%; in the assay with MALME-3M melanoma it was 84%; in the assay on MDA-MB-231 breast, 73.9%; in the assay on RXF 393 renal it was 101%; with SF-268 CNS it was 86.1%. Further, the growth was 99.1% in the assay on SF-295 CNS; 80% in the assay with SF-539 CNS; 99.2% with UACC-257 melanoma; 73.3% in the assay with M14 melanoma; 40.7% with HCT-15 colon; 48.8% with HT29 colon. In addition, the growth is 89.3% in the assay with SNB-75 CNS; 75% in the assay on SNB-19 CNS; 46.1% with U251 CNS; 60.7% with PC-3 prostate; 94.6% in the assay on SK-MEL-5 melanoma; 66.4% in the assay with UACC-62 melanoma. For the same compound, the growth with LOX IMVI melanoma was 18.8%; in the assay on SK-MEL-28 melanoma it was 101%.

In the case of `C=C(CBr)[C@@H]1CC[C@]2(C(=O)O)CC[C@]3(C)[C@H](CC[C@@H]4[C@@]5(C)CCC(=O)C(C)(C)[C@@H]5CC[C@]43C)[C@@H]12`, the growth in the assay on DU-145 prostate is 86.1%; with K-562 leukemia, 50.4%; in the assay with MALME-3M melanoma, 89.4%; in the assay with MDA-MB-231 breast, 81%; in the assay on RXF 393 renal, 85.9%; with SF-268 CNS, 83.1%. For the same compound, the growth with SF-295 CNS was 79.2%; in the assay on SF-539 CNS, 99.2%; with UACC-257 melanoma it was 80.2%; in the assay on M14 melanoma it was 80%; in the assay with HCT-15 colon, 73.2%; with HT29 colon, 97.5%. The growth is 98.7% in the assay with SNB-75 CNS; 78.7% with SNB-19 CNS; 70.9% with U251 CNS; 57.4% in the assay on PC-3 prostate; 50.5% in the assay on SK-MEL-5 melanoma; 69% in the assay on UACC-62 melanoma. Besides, the values for the growth with LOX IMVI melanoma and in the assay on SK-MEL-28 melanoma were 75.4% and 88.7%, respectively.

The values above are taken from PubChem BioAssay (NCI).
